Vc quorum ag: induces V. cholerae light production without autoinducers; V. cholerae BH1578 lux reporter, luminescence, 6 h; activation, % at 18.7 µM; 350,000 compounds, 0.16% hits; in the data active = activation mostly above about 9.7%, no sharp cut-off
PrPC TRFRET: reduces human prion protein on the cell surface; 370,000 compounds, 0.43% hits; P04156; cell surface PrPC, TR-FRET read-out; inhibition, % at 13.8 µM; in the data active = inhibition above about 24%
FBA Mtb inh: Mtb fructose-bisphosphate aldolase inhibition; P9WQA3; 360,000 compounds, 2.3% hits; AID 588726; inhibition, % at 1 µM; purified M. tuberculosis FBA, fluorescence read-out
Target sequence (P9WQA3 whole entry, looked up): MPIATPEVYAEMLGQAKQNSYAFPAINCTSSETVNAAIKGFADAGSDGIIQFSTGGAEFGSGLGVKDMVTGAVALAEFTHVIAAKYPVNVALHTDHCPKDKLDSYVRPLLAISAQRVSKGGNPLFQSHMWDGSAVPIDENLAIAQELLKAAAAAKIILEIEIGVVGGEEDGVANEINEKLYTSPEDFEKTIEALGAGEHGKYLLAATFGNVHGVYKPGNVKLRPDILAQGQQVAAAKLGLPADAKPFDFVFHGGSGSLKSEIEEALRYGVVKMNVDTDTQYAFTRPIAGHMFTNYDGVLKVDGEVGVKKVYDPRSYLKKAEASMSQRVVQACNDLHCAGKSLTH
GDH-TPI counter-1: GDH-TPI coupled enzyme inhibition counter-screen; GDH-TPI coupled enzyme counterscreen, NADH absorbance; inhibition, % at 4.8 µM; 360,000 compounds, 1.2% hits; AID 588335; in the data active = inhibition above about 30%
3CLpro inhibitor: SARS-CoV 3CLpro protease inhibition; 290,000 compounds, 0.14% hits; inhibition, % at 6 µM; AID 1706; recombinant SARS-CoV 3CLpro, quenched FRET peptide cleavage; P0C6X7; in the data active = inhibition above about 12%
Mtb FBA inh conf: Mtb FBA inhibition, confirmed. shares compounds with FBA Mtb inh. purified M. tuberculosis FBA, fluorescence read-out. inhibition, % at 1 µM. 5,600 compounds, 78% hits. AID 651616
GDH-TPI counter-2: inhibits GDH-TPI coupling enzymes, flagging Mtb FBA hits | shares compounds with FBA Mtb inh | GDH-TPI coupled enzyme counterscreen, fluorescence | inhibition, % at 1 µM | 5,600 compounds, 81% hits | AID 652141; in the data active = inhibition above about 10%
GDH-TPI DR: counter-screen for M. tuberculosis FBA inhibitors: GDH-TPI dose response. shares compounds with FBA Mtb inh. GDH-TPI coupled enzyme assay, fluorescence, artifact counterscreen. IC50, µM. 170 compounds, 79% hits; call rule not given here
Large screens that a line does not name were inactive (follow-up assays come after a bar, where shown). This is a sample that favours compounds with a hit; in the whole collection about 3.9% have one here. Rule as the data show it, unless noted: active = inhibition above about 27%; inactive = the rest.

COc1ccc(NC(=O)CN2C(=O)COc3ccccc32)cc1OC	none
c1ccc2c(c1)oc1c(-c3cccc4nccn34)cccc12	FBA Mtb inh 90 (no result: 3CLpro inhibitor) | Mtb FBA inh conf 50 | GDH-TPI counter-2 44
COc1ccc(CCNC(=O)C(C)OC(=O)c2nsc(Cl)c2Cl)cc1OC (stereo unspecified)	none
N#Cc1c2c(c(NCCCN3CCOCC3)n3c1nc1ccccc13)CCC2	FBA Mtb inh 27 | Mtb FBA inh conf 52 | GDH-TPI counter-2 60
CC(=O)Nc1cnc(/C=C\CCCO)cn1	FBA Mtb inh 32 (no result: 3CLpro inhibitor) | Mtb FBA inh conf inactive | GDH-TPI counter-2 inactive
CSc1ccccc1C(=O)N1CCCCC1	none
COc1ccc(-c2[nH]nc3oc(=O)cc(C)c23)cc1	FBA Mtb inh 43 | Mtb FBA inh conf inactive | GDH-TPI counter-2 inactive | GDH-TPI DR 3.4
O=c1[nH]c(=S)[nH]c2nc(-c3cccs3)cc(C(F)(F)F)c12	FBA Mtb inh 32 | Mtb FBA inh conf 94 | GDH-TPI counter-2 76
CCN(CC)CCNC(=O)Cn1c(-c2ccccn2)nc2ccccc21	FBA Mtb inh 37 | Mtb FBA inh conf 145 | GDH-TPI counter-2 121
Cc1ccc(C)c2nc(N3CCCC3)c(C#N)cc12	FBA Mtb inh 33 | Mtb FBA inh conf 173 | GDH-TPI counter-2 146
CCN(CC)CCn1c2c(c(SCC(=O)NCc3ccccc3)nc1=O)CCC2	none (no result: 3CLpro inhibitor)
Nc1nnc(-c2ccc(Cl)cc2)o1	none
CCCCCCCCCCCCCCC(O)C[N+](C)(CCO)CCO (stereo unspecified)	none (no result: 3CLpro inhibitor)
COc1ccc2oc(C(=O)OC(C)C(=O)N3C(C)CCCC3C)c(C)c2c1 (stereo unspecified)	FBA Mtb inh 62 (no result: 3CLpro inhibitor) | Mtb FBA inh conf 51 | GDH-TPI counter-2 31
CCO/C=C1/C(=O)N(c2ccccc2OC)C(=O)c2ccccc21	FBA Mtb inh 34.6 | Mtb FBA inh conf 95.5 | GDH-TPI counter-2 80.7
COC(=O)N(C)c1nc2ccccc2s1	none
Cc1ccc(CNC(=O)c2ccc(N3CCC4(CC3)CC(c3ccccc3)=NO4)c(NC(=O)c3ccc(Cl)c([N+](=O)[O-])c3)c2)cc1	none (no result: 3CLpro inhibitor)
COc1ccc2cc(C(N)=O)c(=Nc3ccc(C)cc3)oc2c1	FBA Mtb inh 35 | GDH-TPI counter-2 active
O=C(O)c1cc(-n2[nH]c(=O)c3ccccc3c2=O)ccc1Cl	none
CC(C)(C)C(=O)Nc1cccc(-c2nc3ccccc3[nH]2)c1	none
O=c1ccc(C(F)(F)F)cn1Cc1cc(=O)n2ccsc2n1	none
COc1cc(C(=O)Nc2ccncc2)cc(OC)c1OC	none
FC(F)(F)c1nc2nc(Cl)c(Cl)nc2n1CCCN1CCOCC1	FBA Mtb inh 48 (no result: 3CLpro inhibitor) | Mtb FBA inh conf active | GDH-TPI counter-2 active
CCCOc1ccc(-c2cc(C(F)(F)F)c(C#N)c(SCC(=O)O)n2)cc1	none
CCCCN(C)C(=O)CSc1nnc(-c2cccnc2)n1C1CCCCC1	none (no result: Vc quorum ag, FBA Mtb inh, GDH-TPI counter-1, 3CLpro inhibitor)
CC1=CC=CC2=NC(=O)CC(C)(C(=O)N(CC(=O)NC3CCCC3)Cc3ccc(Cl)cc3)N12 (stereo unspecified)	FBA Mtb inh 105.6 | Mtb FBA inh conf active | GDH-TPI counter-2 active
CC(C)Cc1nc(N2CCN(C(=O)C(C)C)CC2)c(C#N)c2c1CCC2	FBA Mtb inh 33 | Mtb FBA inh conf 59 | GDH-TPI counter-2 41
CCCN(CCC)CCNC(=O)c1cc2c(=O)n(C)c3ccccc3c2n1C	FBA Mtb inh 30 | Mtb FBA inh conf inactive | GDH-TPI counter-2 inactive
COc1ccccc1Oc1coc2cc(O)ccc2c1=O	FBA Mtb inh 31 | Mtb FBA inh conf active | GDH-TPI counter-2 active
COc1cc(-c2nnc(CSc3nnc(Nc4ccc(Oc5ccccc5)cc4)s3)o2)cc(OC)c1OC	none
CN(C)c1ccc(CNC(=O)CC[C@H]2O[C@@H](n3cnc4c(NC(=O)c5ccccc5)ncnc43)[C@H](O)[C@@H]2O)cc1	none (no result: Vc quorum ag, GDH-TPI counter-1, 3CLpro inhibitor)
COc1ccc(CCN2CCCn3c2nc2c3c(=O)[nH]c(=O)n2C)cc1OC	none
Cc1ccc(Nc2nc(N)c([N+](=O)[O-])c(N3CCC(C)CC3)n2)cc1C	none
COc1ccc(C(=O)C2CCN(C(=O)c3ccc(C)cc3)CC2)cc1	none
Cc1cc(=O)oc2c(C)c(OC3CCCCC3=O)ccc12 (stereo unspecified)	FBA Mtb inh 39 | Mtb FBA inh conf active | GDH-TPI counter-2 192
